Peg3 promoter: Peg3 promoter activity inhibition | HeLa PEG-Prom luciferase reporter, luminescence, overnight | inhibition, % at 20 µM | 360,000 tested, 1.7% active;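 active = inhibition of at least 50% at 20 µM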
CF NFkB block: inhibitors of cystic fibrosis induced NF-kB; 360,000 tested, 0.86% active; inhibition, % at 5 µM; KKLEB NF-kB-GFP reporter, PAF-induced, GFP fluorescence overnight; AID 588850;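 active = at least 50% inhibition at 5 µM, scaled per plate between neutral and stimulator controls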;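 note: PAF is a Pseudomonas aeruginosa culture filtrate used as stimulus; plate controls were PAF-stimulated DMSO wells for no effect and unstimulated DMSO wells for full effect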
Beta2AR agonist: activates human beta-2 adrenergic receptor causing internalization; response, % (concentration not given with the values); AID 504454; 340,000 tested, 0.43% active; Am2.2-beta2AR cells, FAP receptor internalization, flow cytometry; P07550;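 active = response above a set limit, near 3 SD of response in nonfluorescent compounds, cut at about 42% in these data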
Target sequence (P07550 whole entry, looked up): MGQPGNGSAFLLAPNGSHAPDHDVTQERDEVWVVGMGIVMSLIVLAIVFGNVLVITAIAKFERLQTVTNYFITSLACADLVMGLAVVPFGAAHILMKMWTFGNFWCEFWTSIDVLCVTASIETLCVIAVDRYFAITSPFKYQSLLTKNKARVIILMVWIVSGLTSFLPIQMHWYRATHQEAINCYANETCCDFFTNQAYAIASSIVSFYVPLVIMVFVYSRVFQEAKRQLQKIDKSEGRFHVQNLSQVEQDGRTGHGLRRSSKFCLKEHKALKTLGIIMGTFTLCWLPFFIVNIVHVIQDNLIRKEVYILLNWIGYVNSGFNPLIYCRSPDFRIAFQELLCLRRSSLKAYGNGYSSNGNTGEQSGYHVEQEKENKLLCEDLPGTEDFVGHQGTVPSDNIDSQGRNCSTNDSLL
KKLEB tox: CF airway cell cytotoxicity counter-screen. KKLEB CF airway cells viability, ATPlite luminescence, overnight; active compounds read low; cells stimulated with P. aeruginosa culture filtrate. activity change (cytotoxicity), % at 5 µM. 360,000 tested, 0.36% active. AID 602141;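 active = corrected activity change at or below -50% at 5 µM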
MITF TRPM1 inh: reduces MITF-dependent TRPM1 promoter luciferase signal | SK-MEL-5 TRPM1 promoter luciferase, 24 h | inhibition, % at 12.5 µM | 330,000 tested, 0.83% active | AID 488899;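 active = mean inhibition across replicates of 60% or more, whatever share of single replicates reaches that level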
HIF-2a inh: inhibitors of HIF-2a; 786-0 RCC cells HIF-2a reporter, luciferase luminescence, overnight; inhibition, % at 18.8 µM; 360,000 tested, 0.72% active;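 active = inhibition of the luminescence signal of 40% or more relative to plate controls, in a single-dose primary screen at 18.75 µM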
Mdm2-MdmX confirm: confirmation of inhibitors of human Mdm2/MdmX interaction, set 2; shares compounds with HIF-2a inh; SaOS-2 split-luciferase Mdm2/MdmX complementation, luminescence; inhibition, % at 8 µM; 740 tested, 99% active;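 active = mean inhibition of the luminescence signal across two replicates at or above 26 percent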
HIF-2a conf: HIF-2a inhibition, single concentration confirmation | shares compounds with HIF-2a inh | 786-0 RCC cells, HIF-2a luciferase reporter luminescence, overnight | inhibition, % at 18.8 µM | 1,800 tested, 56% active | AID 651580;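 active = mean inhibition across four replicates of at least 40 percent at the single tested concentration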
HIF-1a counter: counter-screen for HIF-2a inhibitors: HIF-1a inhibition in MiaPaCa-2 cells; shares compounds with HIF-2a inh; MiaPaCa-2 HIF-1a luciferase reporter, desferoxamine, overnight; inhibition, % at 18.8 µM; 1,800 tested, 72% active; AID 651589;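 active = mean inhibition of the reporter signal across four replicates at the single tested dose of 50% or more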
Numbers without * were called inactive; · = not tested or not shown. Hits are enriched below; roughly 2.8% of the tested compounds scored in any of these assays.

SMILES	Peg3 promoter	CF NFkB block	Beta2AR agonist	KKLEB tox	MITF TRPM1 inh	HIF-2a inh	HIF-2a conf	HIF-1a counter	others
Oc1ccc(CN2CCN(Cc3ccccc3)CC2)c2cccnc12	-24.5	-9.5	9.3	-4.4	27.8	13.7	·	·
CCOC(=O)c1cccc(NC(=O)Nc2ccc(OCC)cc2)c1	-135.6	-13.5	-2.6	1.0	-29.6	61.6*	61.2*	-17.1
Cc1c(C)c2ccc(OCc3ccc(C(=O)O)o3)c(C)c2oc1=O	-41.1	11.2	16.0	-4.0	22.6	49.9*	5.2	-38.4
O=C(Nc1ccc2oc(-c3ccccc3)nc2c1)c1ccccc1F	-265.7	-17.1	-1.4	10.0	-67.8	-241.2	·	·
Cc1ccc(S(=O)(=O)N2C[C@@]3(O)Cn4c(=O)ccc(=O)n4C[C@@]3(OC(=O)NCc3ccccc3F)C2)cc1	·	·	·	·	·	-64.3	·	·
O=C1C=CC(=O)N1CCNc1ncc(C(F)(F)F)cc1Cl	108.2*	60.0*	69.2*	-23.1	26.9	34.7	·	·	Mdm2-MdmX confirm=103.0*
Cc1ccc(C(=O)NC(=C(Cl)Cl)S(=O)(=O)c2ccccc2)cc1	78.8*	-8.9	7.5	-9.2	-16.7	88.7*	-17.3	24.8
Cn1c(COc2cccc3ccccc23)nnc1SCC(=O)OC1CCCCC1	5.6	5.7	6.8	8.2	-5.3	66.8*	27.9	-4.3
CC1=CC(C)(C)Nc2ccc(OC(=O)CN3C(=O)CCC3=O)cc21	44.5	10.8	17.7	-10.4	-1.4	74.2*	88.3*	89.6*
COC(=O)[C@]12CCCCC=C1N(CCC1=CCCCC1)C(=O)[C@H](CC(=O)NCCC(C)C)C2	·	·	·	·	·	5.1	·	·
COc1cc(CC(=O)N2CCc3ccccc32)cc(OC)c1OC	4.4	-10.6	-12.3	-9.1	8.8	11.3	·	·
CCOc1cccc2sc(N(CCCN(C)C)C(=O)Cc3ccccc3)nc12	-31.9	-2.5	-1.2	6.3	13.2	13.2	·	·
N#Cc1c(-c2cccc(F)c2)cc(-c2ccccc2)nc1Br	11.7	-6.3	-9.4	-11.2	13.8	5.0	·	·
O=C(CCN1C(=O)/C(=C/c2ccccc2)SC1=S)N[C@@H](CO)Cc1ccccc1	80.3*	29.5	-21.8	-12.0	2.3	49.9*	·	·	Mdm2-MdmX confirm=98.2*
CCNC1CCC(Nc2ccnc3cc(Cl)ccc23)CC1 (stereo not drawn)	24.6	-13.6	7.2	10.8	24.7	-24.0	·	·
Cc1scc(C(=O)N/N=C/c2ccc([N+](=O)[O-])o2)c1C	9.3	-11.6	7.2	6.0	100.3*	61.3*	61.9*	83.6*
NS(=O)(=O)c1ccc(CCNC(=O)CSc2nc3ccsc3c(=O)n2Cc2ccccn2)cc1	-108.9	-26.7	·	15.9	·	-136.4	·	·
C=CC(C)(C)c1c(O)c(CC=C(C)C)c(O)c2c(=O)c3ccc(O)c(O)c3oc12	61.0*	54.3*	32.6	-7.2	·	10.4	·	·	Mdm2-MdmX confirm=97.2*
Cc1cccc(-c2cc3nc(C)cc(NCCCN(C)C)n3n2)c1	-10.4	-19.8	4.4	-9.8	-14.8	-42.1	·	·
COc1cccc(CNC(=O)c2cc3oc4ccccc4c3n2C)c1OC	-5.9	4.5	-2.8	-10.6	9.8	-17.5	·	·	Mdm2-MdmX confirm=100.2*
Cc1ccc(NC(=O)c2cc(-n3cnnc3)ccc2Cl)cc1	5.7	-7.5	15.3	6.1	5.1	9.4	·	·
O=C(NC1CCCC1)C(c1ccccc1)n1c(CSCCOc2ccccc2)nc2ccccc21 (stereo not drawn)	·	·	·	·	·	64.8*	79.3*	66.5*
COc1ccc(CC(N)c2csc(NC(=O)c3ccccc3OC)n2)cc1 (stereo not drawn)	12.7	6.1	·	-0.4	·	-30.3	·	·
CC(C)(C)c1ccc(/C=C/C(=O)NCCCN2CCOCC2)cc1	-3.7	-7.6	5.3	-7.6	2.2	47.6*	25.6	29.5
Cc1cc(Cl)ccc1N(CC(=O)N(C)Cc1ccccc1)S(C)(=O)=O	-0.7	8.2	·	-9.9	·	20.7	·	·

Screening data from PubChem.
